# In PMC7826789 (International Journal of Molecular Sciences, 2021):
# Experiments:
# Conditions in all cases: Compound Concentration (nM):1000
# [1] = system: T1, SIK
# T1 construct: gene SIK1
# [2] = system: SLK
# [3] = system: T2, SNARK
# T2 construct: gene NUAK2
# [4] = system: SNRK
# [5] = system: SRC
# [6] = system: SRMS
# [7] = system: SRPK1
# [8] = system: SRPK2
# [9] = system: SRPK3
# [10] = system: STK16
# 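Also: KINOMEscan scanMAX binding as percent activity remaining versus control; lower means stronger binding.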
SMILES,Percent Control [1],Percent Control [2],Percent Control [3],Percent Control [4],Percent Control [5],Percent Control [6],Percent Control [7],Percent Control [8],Percent Control [9],Percent Control [10]
CN(C)CCNC(=O)Nc1ccc(N(C)c2ccnc(Nc3ccc(CS(C)(=O)=O)cc3)n2)cc1.Cl [GW830900A],74%,42%,43%,77%,100%,95%,17%,100%,7.7%,30%
CN(C)c1cc2c(Nc3ccc4c(cnn4Cc4ccccc4)c3)ncnc2cn1 [GW282974X],29%,81%,100%,88%,100%,74%,82%,100%,97%,88%
COc1ccc(COc2ccc(Cc3cnc(N)nc3N)cc2OC)cc1 [GW632580X],96%,93%,88%,87%,88%,100%,100%,95%,100%,93%
C/C(Nc1ccc(S(N)(=O)=O)cc1)=C1/C(=O)Nc2ccccc21 [GW335962X],100%,92%,65%,100%,100%,91%,82%,88%,87%,41%
O=C(Nc1n[nH]c2nc(-c3ccc(O)cc3)c(Br)cc12)C1CC1 [SB-725317],100%,41%,100%,100%,100%,100%,100%,100%,100%,76%
Cl.O=S1CCN(Cc2ccc(-c3ccc4ncnc(Nc5ccc(OCc6ccccc6)c(F)c5)c4c3)o2)CC1 [GW576924A],100%,100%,96%,100%,100%,100%,100%,100%,78%,100%
COc1cc(N2CCN(C(C)C)CC2)ccc1Nc1nc(Nc2ccc(F)cc2C(=O)NC[C@@H](O)CO)c2cc[nH]c2n1 [GSK1392956A],100%,100%,66%,87%,100%,100%,99%,99%,100%,85%
Cl.O=C(O[C@H]1CN[C@H](C#Cc2cc3ncnc(Nc4ccc5c(cnn5Cc5ccccc5)c4)c3s2)C1)N1CCOCC1 [GSK200398A],100%,98%,100%,100%,100%,92%,84%,85%,100%,100%
NS(=O)(=O)c1ccc(N/N=C2\C(=O)Nc3ccc(Cl)cc32)cc1 [GW280670X],100%,100%,91%,100%,100%,100%,97%,100%,88%,84%
COc1cccc(-n2ncc3c(N/N=C/c4ccncc4)ncnc32)c1 [GW784752X],100%,100%,100%,100%,54%,99%,94%,100%,99%,82%
COc1cccc(-c2c[nH]c3c(N/N=C/c4ccncc4)ncnc23)c1 [GW814408X],92%,76%,56%,100%,27%,100%,38%,100%,60%,65%
NS(=O)(=O)c1ccc(N/N=C2\C(=O)Nc3ccc(C(=O)NCc4ccncc4)cc32)cc1 [GW300657X],95%,100%,8.9%,100%,100%,93%,89%,6.6%,72%,23%
Cc1cc(O)cc(C)c1/C=C/c1cncc(C(N)=O)c1 [GW435821X],38%,100%,92%,100%,57%,38%,88%,100%,85%,98%
Cl.c1ccc(Cc2nc3ccc(Nc4ncnc5ccccc45)cc3[nH]2)cc1 [GR269666A],100%,100%,100%,100%,100%,100%,100%,100%,78%,100%
NS(=O)(=O)c1ccc(N/N=C2\C(=O)Nc3ccc(C(=O)NCCc4c[nH]cn4)cc32)cc1 [GW300660X],100%,100%,6.9%,100%,100%,90%,86%,100%,76%,34%
Cl.O=C(Nc1ccc(Oc2ccc3[nH]c(NC(=O)c4ccccc4)nc3c2)cc1)Nc1cc(C(F)(F)F)ccc1F [GW709042A],100%,70%,92%,89%,98%,91%,89%,93%,70%,88%
C[C@@H](Oc1cc(-n2cnc3ccc(OC4CCN(C)CC4)cc32)sc1C(N)=O)c1ccccc1Cl [GSK579289A],100%,7.9%,1%,59%,100%,94%,92%,86%,100%,69%
COc1cc2ncnc(Nc3ccc4c(cnn4Cc4ccccc4)c3)c2cc1OC.Cl [GW282449A],100%,77%,100%,100%,100%,50%,92%,100%,97%,100%
COc1cc(/C=N/Nc2ncnc3[nH]ncc23)ccc1O [GW578748X],87%,100%,36%,100%,22%,39%,97%,91%,98%,32%
CC1=C(C(=O)Nc2ccc3[nH]ncc3c2)C(c2ccc3ccccc3c2)CC(=O)N1 (stereo not shown) [GSK270822A],100%,83%,7.1%,95%,74%,100%,85%,100%,100%,88%

SMILES,Percent Control [1],Percent Control [2],Percent Control [3],Percent Control [4],Percent Control [5],Percent Control [6],Percent Control [7],Percent Control [8],Percent Control [9],Percent Control [10]
O=C1Nc2ccc(C(=O)c3ccco3)cc2C1=Cc1cc(Cl)c(O)c(Cl)c1 [GW406108X],93%,100%,79%,100%,100%,89%,88%,100%,100%,60%
CC1=C(C(=O)Nc2ccc3[nH]ncc3c2)C(c2ccc(Cl)c(Cl)c2)CC(=O)N1 (stereo not shown) [GSK299115A],97%,98%,25%,100%,80%,88%,99%,100%,90%,85%
CCn1c(-c2nonc2N)nc2c(C#CC(C)(C)O)nc(OCCNC)cc21.Cl [GSK949675],89%,100%,41%,100%,100%,100%,84%,100%,100%,100%
CN1CCN(C(=O)c2ccc(NC(=O)Nc3ccc(N(C)c4ccnc(Nc5ccc(CS(C)(=O)=O)cc5)n4)cc3)cc2)CC1.Cl [GW830263A],92%,8.9%,39%,78%,100%,77%,2.3%,80%,7.7%,15%
CCS(=O)(=O)c1ccc(OC)c(Nc2ncc(-c3cccc(OC)c3)o2)c1 [GW580509X],97%,100%,96%,100%,26%,54%,96%,100%,100%,37%
COc1cc2ncn(-c3cc(O[C@H](C)c4ccccc4Cl)c(C(N)=O)s3)c2cc1OC [GSK237701A],100%,0.4%,4.3%,91%,79%,92%,100%,100%,100%,60%
COc1cc(C=NNc2ncnc3c2cnn3-c2ccccc2)ccc1O [GW513184X],79%,79%,87%,100%,59%,100%,33%,100%,100%,100%
NS(=O)(=O)c1ccc(N/N=C2\C(=O)Nc3ccc(-c4cnco4)cc32)cc1 [GW276655],77%,86%,49%,55%,83%,73%,100%,100%,76%,46%
COc1cc(C)c(N(C)C(=O)CN(C)C)cc1Nc1nc(Nc2cccc(F)c2C(N)=O)c2cc[nH]c2n1 [GSK2219385],100%,100%,100%,76%,100%,100%,90%,100%,100%,83%
COc1ccc2cc(-c3c(-c4ccncc4)nc(-c4ccc(S(C)(=O)=O)cc4C)n3C)ccc2c1 [SB-633825],96%,1.7%,82%,91%,82%,85%,90%,76%,83%,93%
Cl.O=C(Nc1ccc(Oc2ccc3[nH]c(NC(=O)c4ccco4)nc3c2)cc1)Nc1cc(C(F)(F)F)ccc1F [GW683134A],100%,40%,100%,95%,96%,100%,100%,100%,84%,92%
Nc1ncnc2occ(-c3ccc(NC(=O)Nc4cc(C(F)(F)F)ccc4F)cc3)c12 [GW770249X],100%,6.3%,87%,100%,92%,91%,74%,76%,63%,97%
COc1ccccc1-c1cc(/C=C2\C(=O)Nc3ncc(Br)cc32)cc(Br)c1O [GW442130X],100%,100%,89%,100%,91%,100%,100%,100%,100%,87%
CC(C)COC(=O)c1ccc2c(c1)/C(=C/Nc1ccc(S(N)(=O)=O)cc1)C(=O)N2 [GW416981X],100%,100%,13%,100%,100%,100%,100%,100%,100%,6.8%
COC(=O)Nc1nc2ccc(Oc3ccc(NC(=O)Nc4cc(C(F)(F)F)ccc4F)cc3)cc2s1.Cl [GW693917A],98%,68%,86%,100%,54%,92%,86%,90%,74%,76%
COc1ccc2[nH]c3c4[nH]c5ccc(OC)cc5c4c4c(c3c2c1)C(=O)NC4=O [GW296115X],67%,96%,59%,56%,87%,100%,86%,94%,100%,74%
NS(=O)(=O)c1ccc(Nc2ncc(-c3ccccc3)o2)cc1 [GW572399X],100%,100%,79%,100%,100%,100%,94%,100%,98%,31%
CCc1ccc(Oc2nccc(-c3c(-c4ccc(F)cc4)ncn3C3CCNCC3)n2)cc1 [SB-242719],100%,79%,87%,99%,100%,91%,82%,100%,88%,89%
COc1ccc2c(-c3ccnc(Nc4cccc(OC(F)(F)F)c4)n3)cnn2n1 [GW810372X],100%,100%,73%,98%,100%,99%,88%,87%,92%,9.4%
CCS(=O)(=O)c1ccc(OC)c(Nc2ncc(-c3cccc(F)c3)o2)c1 [GW621970X],100%,100%,100%,100%,19%,67%,92%,97%,100%,38%
